# Values without a mark were called inactive. Results filed as inconclusive are left out. Where a call stands in place of a potency, no number is given. Activity calls are given as the source filed them. Unless noted, the call rests on the fitted dose curve; in most records, active means well fitted curve in the direction sought with a large enough effect in the repeat runs; inconclusive means weak or mixed curves; inactive means no such curve, though single readings can be large; an effect the other way counts as inactive or inconclusive.
# Key:
# [1] = qHTS assay to identify small molecule antagonists of the estrogen receptor alpha (ER-alpha) signaling pathway using the BG1 cell line in the presence of 0.1 nM 17-beta-estradiol - cell viability counter screen (AID 1259241); further: nearly all actives have a fitted effect of over 40% in size
# Summary of the method: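 VM7Luc4E2 cells (endogenous ER-alpha, 4×ERE-luciferase), hormone-starved 5 days in charcoal-stripped FBS, were treated with compounds plus 0.1 nM 17beta-estradiol for 22 hr at 37C; viability read in same wells as CellTiter-Fluor live-cell protease fluorescence.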
# [2] = qHTS assay to identify small molecule antagonists of the androgen receptor (AR) signaling pathway using the MDA cell line in the presence of 0.5 nM R1881 - cell viability counter screen (AID 1259242); further: nearly all actives have a fitted effect of over 45% in size
# Summary of the method: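 MDA-kb2 cells (MMTV-luciferase, AR/GR responsive) were treated with compounds plus 0.5 nM R1881 (final) for 16 hr at 37C, 0% CO2. Viability was then read in the same wells as live-cell protease fluorescence (CellTiter-Fluor, 30 min).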
# [3] = biological target: Estrogen receptor (Homo sapiens) (UniProt P03372); assay: qHTS assay to identify small molecule antagonists of the estrogen receptor alpha (ER-alpha) signaling pathway using the BG1 cell line in the presence of 0.1 nM 17-beta-estradiol (AID 1259244); further: nearly all actives have a fitted effect of over 50% in size
# Estrogen receptor (Homo sapiens), sequence (P03372 whole entry, looked up): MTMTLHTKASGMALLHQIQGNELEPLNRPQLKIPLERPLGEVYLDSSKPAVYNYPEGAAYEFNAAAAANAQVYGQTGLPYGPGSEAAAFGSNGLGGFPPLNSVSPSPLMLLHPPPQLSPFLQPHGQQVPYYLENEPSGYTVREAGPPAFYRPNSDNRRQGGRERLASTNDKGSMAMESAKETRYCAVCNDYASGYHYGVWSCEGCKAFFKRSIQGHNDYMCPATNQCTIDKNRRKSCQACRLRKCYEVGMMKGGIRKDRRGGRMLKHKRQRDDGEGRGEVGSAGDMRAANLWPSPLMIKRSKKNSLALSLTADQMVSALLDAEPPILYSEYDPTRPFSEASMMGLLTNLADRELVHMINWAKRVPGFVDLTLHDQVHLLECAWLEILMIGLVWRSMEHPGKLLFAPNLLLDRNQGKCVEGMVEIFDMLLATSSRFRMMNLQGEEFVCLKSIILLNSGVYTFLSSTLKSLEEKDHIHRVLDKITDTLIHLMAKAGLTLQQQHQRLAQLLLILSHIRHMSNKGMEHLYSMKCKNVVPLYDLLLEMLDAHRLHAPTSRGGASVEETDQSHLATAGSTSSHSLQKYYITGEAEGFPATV
# Summary of the method: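 VM7Luc4E2 cells (endogenous full-length ER-alpha, 4×ERE-luciferase), kept 5 days in phenol red-free, charcoal-stripped FBS medium; 4,000 cells/well. Compounds added with 0.1 nM (final) 17beta-estradiol, 22 hr at 37C; luminescence read with ONE-Glo after 30 min.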
# [4] = qHTS assay to identify small molecule phospholipidosis (PLD) inducers (AID 1259344; active means well fitted curve in the direction sought with a large enough effect; an effect the other way counts as inactive or inconclusive)
# Summary of the method: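 HepG2 cells grown on collagen I take up LipidTOX Red while exposed to compound for 24 h; after fixation they are imaged at 20x and pit metrics are extracted.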
# [5] = qHTS assay to identify small molecule HDAC inhibitors (AID 1259364); further: top concentration of the series differs between compounds; nearly all actives have a fitted effect of over 45% in size
# Summary of the method: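 Wild-type HCT-116 cells, plated overnight at 37 C, exposed to compounds 2 hr at 37 C; luminogenic HDAC-Glo substrate then added 30 min at room temperature. Luminescence reports relative endogenous class I/II HDAC activity.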
# [6] = qHTS assay to identify small molecule HDAC inhibitors - cell viability counter screen (AID 1259365); further: series mostly up to about 92 µM; nearly all actives have a fitted effect of over 50% in size
# Summary of the method: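 Wild-type HCT-116 cells were seeded at 1,500 per well, incubated overnight at 37 C, then exposed to compounds in DMSO for 2hr. Viability was read by CellTiter-Glo luminescence after 30min at room temperature.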
# [7] = qHTS assay to identify small molecule agonists of the sonic hedgehog signaling (Shh) pathway - cell viability counter screen (AID 1259366); further: nearly all actives have a fitted effect of over 50% in size
# Summary of the method: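 NIH/3T3-derived 3T3 Gli1-Luc cells (stable Gli1-responsive firefly luciferase reporter) were seeded, rested 4 hr at 37 C/5% CO2, then exposed to compounds in DMSO for 24 hr; viability was read by CellTiter-Fluor fluorescence in the same wells.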
# [8] = qHTS assay to identify small molecule antagonists of the sonic hedgehog signaling (Shh) pathway - cell viability counter screen (AID 1259367); further: nearly all actives have a fitted effect of over 55% in size
# Summary of the method: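 After a 4 hr settling period, 3T3 Gli1-Luc cells were treated with DMSO-dissolved chemicals and conditioned medium, kept 24 hr at 37C in 5% CO2, and assayed for viability by CellTiter-Fluor fluorescence following 1 hr reagent incubation.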
# [9] = qHTS assay to identify small molecule antagonists of the sonic hedgehog signaling (Shh) pathway (AID 1259369; calls by dose curve; further: nearly all actives have a fitted effect of over 45% in size)
# Summary of the method: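 NIH/3T3-derived Gli1-Luc reporter cells plated 4 h, dosed with compound, then stimulated with conditioned medium for 24 h at 37 C. Firefly luciferase luminescence read after 30 min with detection reagent at room temperature.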
# [10] = biological target: Estrogen receptor beta (Homo sapiens) (UniProt Q92731); assay: qHTS assay to identify small molecule antagonists of the estrogen receptor beta (ER-beta) signaling pathway (AID 1259378; active means well fitted inhibition curve with a large enough effect in the signal ratio in the repeat runs, not every such curve was filed as active; the % refers to the signal ratio)
# Estrogen receptor beta (Homo sapiens), sequence (Q92731 whole entry, looked up): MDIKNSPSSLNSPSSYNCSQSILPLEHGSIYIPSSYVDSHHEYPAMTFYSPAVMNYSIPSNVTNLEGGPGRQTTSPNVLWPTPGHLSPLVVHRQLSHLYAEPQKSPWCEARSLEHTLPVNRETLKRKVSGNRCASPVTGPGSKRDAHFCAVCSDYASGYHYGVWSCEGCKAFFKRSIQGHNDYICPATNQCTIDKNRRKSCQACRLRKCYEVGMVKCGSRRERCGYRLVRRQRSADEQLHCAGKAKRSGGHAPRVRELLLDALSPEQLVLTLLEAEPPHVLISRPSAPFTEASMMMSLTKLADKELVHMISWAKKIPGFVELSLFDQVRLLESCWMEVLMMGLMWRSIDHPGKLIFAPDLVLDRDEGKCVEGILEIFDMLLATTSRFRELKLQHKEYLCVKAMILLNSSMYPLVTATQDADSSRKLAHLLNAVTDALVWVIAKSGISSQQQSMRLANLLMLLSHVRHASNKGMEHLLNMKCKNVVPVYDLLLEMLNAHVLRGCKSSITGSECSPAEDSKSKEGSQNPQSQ
# Summary of the method: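 ER-beta-UAS-bla HEK293T (GripTite) cells in 2% charcoal-stripped FBS medium were preincubated 6 hr at 37C, dosed with compound, then stimulated with 1 nM E2 (final) for 16 hr; beta-lactamase reporter read by B/G FRET fluorescence after 2 hr substrate loading.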
# [11] = qHTS assay to identify small molecule agonists of the androgen receptor (AR) signaling pathway in the presence of an antagonist - cell viability counter screen (AID 1259379);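 further: MDA-kb2 human breast cancer cells carrying an MMTV luciferase reporter; series mostly up to about 92 µM; nearly all actives have a fitted effect of over 25% in size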
# Summary of the method: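 MDA-kb2 cells (MMTV-luciferase, AR/GR), 3,000/well, 5 h attachment, then 3.0 µM nilutamide (final) and compounds at 15 concentrations. Viability by CellTiter-Fluor fluorescence after 16 h at 37 °C, 0% CO2, in the reporter wells.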
# [12] = qHTS assay to identify small molecule agonists of the estrogen receptor beta (ER-beta) signaling pathway - cell viability counter screen (AID 1259380); further: nearly all actives have a fitted effect of over 30% in size; further: potency means the concentration at half of the fitted maximal effect
# Summary of the method: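 ER-beta-UAS-bla HEK293T cells in medium with 2% charcoal-stripped FBS, pre-incubated 6 hr, then treated 16 hr at 37C. Cytotoxicity read in the same wells by CellTiter-Glo luminescence after 30 min at room temperature.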
# [13] = qHTS assay to identify small molecule antagonists of the estrogen receptor beta (ER-beta) signaling pathway - cell viability counter screen (AID 1259382); further: series mostly up to about 92 µM; nearly all actives have a fitted effect of over 55% in size
# Summary of the method: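 ER-beta-UAS-bla HEK293T cells in 2% charcoal-stripped FBS medium, treated with compound plus 1 nM 17-beta-estradiol for 16 h at 37C. Viability read by CellTiter-Glo luminescence after 30 min at room temperature in the same wells.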
# [14] = biological target: Estrogen receptor (Homo sapiens) (UniProt P03372); assay: qHTS assay to identify small molecule agonists of the estrogen receptor alpha (ER-alpha) signaling pathway in the presence of an antagonist (AID 1259383; calls by dose curve; further: top concentration of the series differs between compounds; nearly all actives have a fitted effect of over 15% in size)
# Summary of the method: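 VM7Luc4E2 cells express endogenous full-length ER-alpha with an ERE-luciferase reporter and were hormone-deprived for 5 days. Compounds at 15 concentrations were added with 10.0nM ICI-182,780 for 22hr at 37C. Luminescence was read with ONE-Glo.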
# [15] = qHTS assay to identify small molecule agonists or antagonists of the thyroid stimulating hormone receptor (TSHR) signaling pathway - wild type cell line counter screen (AID 1259384; calls by dose curve; further: potency means the concentration at half of the fitted maximal effect)
# Summary of the method: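 Wild-type HEK293 cells were plated 18 h at 37 C/5% CO2, pin-dosed with compound plus Ro20-1724 medium, held 30 min at room temperature, then given cAMP-d2 and anti-cAMP-cryptate; fluorescence was read after 1 h. Fifteen concentrations, triplicate.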
# [16] = biological target: Thyrotropin receptor (Homo sapiens) (UniProt P16473); assay: qHTS assay to identify small molecule antagonists of the thyroid stimulating hormone receptor (TSHR) signaling pathway (AID 1259385; calls by dose curve; further: nearly all actives have a fitted effect of over 20% in size)
# Thyrotropin receptor (Homo sapiens), sequence (P16473 whole entry, looked up): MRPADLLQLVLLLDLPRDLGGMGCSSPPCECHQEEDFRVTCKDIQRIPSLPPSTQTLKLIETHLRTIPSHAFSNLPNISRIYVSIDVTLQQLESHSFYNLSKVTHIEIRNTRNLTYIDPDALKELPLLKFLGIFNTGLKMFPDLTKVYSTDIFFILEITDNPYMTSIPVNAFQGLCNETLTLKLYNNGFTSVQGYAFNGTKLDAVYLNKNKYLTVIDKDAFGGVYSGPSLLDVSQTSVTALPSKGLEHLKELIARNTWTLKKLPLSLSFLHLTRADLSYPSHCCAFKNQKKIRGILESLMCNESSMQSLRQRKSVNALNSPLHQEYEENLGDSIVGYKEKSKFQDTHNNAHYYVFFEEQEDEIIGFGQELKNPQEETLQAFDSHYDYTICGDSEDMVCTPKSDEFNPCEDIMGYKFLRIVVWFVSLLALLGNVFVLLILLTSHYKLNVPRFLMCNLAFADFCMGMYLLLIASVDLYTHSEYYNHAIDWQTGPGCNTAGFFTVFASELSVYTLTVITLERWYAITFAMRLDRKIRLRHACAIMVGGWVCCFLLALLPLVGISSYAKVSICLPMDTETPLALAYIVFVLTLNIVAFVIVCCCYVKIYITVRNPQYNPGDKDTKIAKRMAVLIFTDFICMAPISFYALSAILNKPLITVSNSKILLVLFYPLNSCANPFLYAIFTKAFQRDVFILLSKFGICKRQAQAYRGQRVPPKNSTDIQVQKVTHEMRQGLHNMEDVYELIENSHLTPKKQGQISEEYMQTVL
# Summary of the method: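 TSHR-HEK293 cells were plated and held 18 h at 37C/5% CO2, then given compound plus Ro20-1724 and stimulated with TSH at 1.5 ng/mL final. After 30 min at room temperature, cAMP was detected with cAMP-d2/anti-cAMP-cryptate (1 h) by fluorescence.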
# [17] = qHTS assay to identify small molecule agonists of the sonic hedgehog signaling (Shh) pathway (AID 1259368; calls by dose curve; further: series mostly up to about 92 µM; nearly all actives have a fitted effect of over 15% in size)
# Summary of the method: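 NIH/3T3-derived 3T3Gli1-Luc cells with stably integrated Gli1-driven firefly luciferase, 2,000 cells/well, compounds added after 4 hr. Incubated 24 hr at 37C, 5% CO2; luminescence read after 30 min with luciferase reagent at room temperature.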
# [18] = biological target: Estrogen receptor beta (Homo sapiens) (UniProt Q92731); assay: qHTS assay to identify small molecule agonists of the estrogen receptor beta (ER-beta) signaling pathway (AID 1259377; active means well fitted activation curve with a large enough effect in the signal ratio in the repeat runs, not every such curve was filed as active; the % refers to the signal ratio)
# Summary of the method: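 ER-beta-UAS-bla HEK293T (GripTite) cells carrying a UAS-driven beta-lactamase reporter, in medium with 2% charcoal-stripped FBS, were exposed to compounds for 16 hr at 37C; LiveBLAzer B/G FRET substrate was then added and fluorescence read after 2 hours at room temperature.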
# [19] = biological target: Androgen receptor (Homo sapiens) (UniProt P10275); assay: qHTS assay to identify small molecule agonists of the androgen receptor (AR) signaling pathway in the presence of an antagonist (AID 1259381; calls by dose curve; further: nearly all actives have a fitted effect of over 15% in size)
# Androgen receptor (Homo sapiens), sequence (P10275 whole entry, looked up): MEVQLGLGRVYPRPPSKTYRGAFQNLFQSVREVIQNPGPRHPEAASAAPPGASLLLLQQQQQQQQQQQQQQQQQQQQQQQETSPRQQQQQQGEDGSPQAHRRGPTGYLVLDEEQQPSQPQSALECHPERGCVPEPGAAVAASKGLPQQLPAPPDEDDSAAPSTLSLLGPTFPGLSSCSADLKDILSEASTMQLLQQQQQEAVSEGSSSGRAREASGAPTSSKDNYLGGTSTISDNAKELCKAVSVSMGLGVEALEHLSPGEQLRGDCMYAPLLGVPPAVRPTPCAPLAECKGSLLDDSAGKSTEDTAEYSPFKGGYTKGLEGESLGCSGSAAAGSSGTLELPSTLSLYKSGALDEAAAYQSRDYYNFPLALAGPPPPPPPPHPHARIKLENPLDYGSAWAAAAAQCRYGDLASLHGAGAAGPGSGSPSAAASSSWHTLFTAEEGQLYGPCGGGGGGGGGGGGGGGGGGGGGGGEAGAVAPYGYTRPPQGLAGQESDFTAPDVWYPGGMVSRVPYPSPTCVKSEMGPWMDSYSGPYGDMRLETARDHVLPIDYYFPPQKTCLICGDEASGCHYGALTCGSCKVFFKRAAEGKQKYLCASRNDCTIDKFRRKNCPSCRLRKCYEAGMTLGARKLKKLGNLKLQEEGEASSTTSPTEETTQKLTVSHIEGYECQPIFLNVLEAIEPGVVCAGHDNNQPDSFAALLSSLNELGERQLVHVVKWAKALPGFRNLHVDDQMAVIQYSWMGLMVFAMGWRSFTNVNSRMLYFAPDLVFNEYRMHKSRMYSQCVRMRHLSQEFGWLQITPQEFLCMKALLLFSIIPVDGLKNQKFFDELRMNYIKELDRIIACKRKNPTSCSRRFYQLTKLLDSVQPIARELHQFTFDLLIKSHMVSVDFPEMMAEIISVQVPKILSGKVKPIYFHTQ
# Summary of the method: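 MDA-kb2 cells carrying MMTV-luciferase (AR/GR responsive), 3,000 cells/well, co-treated with 3.0 uM nilutamide final. Compounds at 15 concentrations, 16 hr at 37C without CO2. Luciferase luminescence read after 30 min with ONE-Glo.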
Structure (SMILES),outcome [1],outcome [2],Potency [3],PLD induction [4],Potency [5],outcome [6],Potency [7],Potency [8],Potency [9],Potency [10],Potency [11],Potency [12],Potency [13],Potency [14],Potency [15],Potency [16],outcome [17],outcome [4],outcome [18],Potency [19]
CNCC(=O)c1ccc(O)c(O)c1,inactive,inactive,inactive,-2.28% [at 7.66 µM],inactive,inactive,inactive,inactive,inactive,inactive,inactive,inactive,inactive,inactive,4.22 µM (active),inactive,–,–,–,–
CC1CN1P(=O)(N1CC1C)N1CC1C (stereo not drawn),inactive,inactive,inactive,–,inactive,inactive,inactive,inactive,inactive,inactive,inactive,inactive,inactive,inactive,–,–,inactive,–,–,–
CC(=O)Nc1cc([As](=O)(O)O)ccc1O,inactive,inactive,inactive,–,inactive,inactive,inactive,inactive,inactive,inactive,inactive,inactive,–,inactive,inactive,inactive,inactive,inactive,inactive,–
CCOC(=O)/C=C(C)/C=C/C[C@@H](C)CCCC(C)C,inactive,inactive,inactive,–,inactive,inactive,inactive,inactive,–,–,inactive,43.3 µM (active),–,inactive,–,–,inactive,inactive,–,–
O=c1oc2ccccc2c(O)c1C1CCCc2ccccc21 (stereo not drawn),inactive,inactive,inactive,–,inactive,inactive,inactive,inactive,inactive,inactive,inactive,–,inactive,inactive,–,–,inactive,–,inactive,–
COC(=O)C1=CCCN(C)C1,inactive,inactive,inactive,–,inactive,inactive,inactive,inactive,–,inactive,inactive,inactive,–,inactive,inactive,inactive,inactive,inactive,inactive,–
Oc1c(Cl)cccc1Cl,inactive,inactive,inactive,–,inactive,inactive,inactive,inactive,inactive,inactive,inactive,inactive,–,inactive,inactive,inactive,inactive,–,–,–
CS(=O)(=O)c1cc(C(F)(F)F)ccc1C(=O)c1cnoc1C1CC1,inactive,inactive,inactive,–,inactive,inactive,inactive,inactive,inactive,inactive,inactive,inactive,inactive,–,–,inactive,inactive,–,inactive,–
ClC(Br)Br,inactive,inactive,inactive,–,inactive,inactive,inactive,inactive,inactive,inactive,inactive,inactive,–,inactive,inactive,inactive,inactive,–,inactive,–
NC(=S)C(N)=S,inactive,inactive,inactive,–,inactive,inactive,inactive,inactive,inactive,inactive,inactive,inactive,inactive,inactive,–,–,inactive,–,inactive,–
Cc1coc2c1CCC(C)C2 (stereo not drawn),inactive,inactive,inactive,–,inactive,inactive,inactive,inactive,inactive,inactive,inactive,inactive,inactive,–,inactive,inactive,inactive,–,inactive,–
Cc1ncc(CNC(=O)N(CCCl)N=O)c(N)n1,inactive,inactive,inactive,–,inactive,inactive,inactive,inactive,inactive,–,inactive,inactive,inactive,inactive,inactive,inactive,inactive,inactive,–,–
Cc1nnc2n1-c1sc(CCC(=O)N3CCOCC3)cc1C(c1ccccc1Cl)=NC2,inactive,inactive,inactive,–,inactive,inactive,inactive,inactive,inactive,–,inactive,inactive,inactive,inactive,inactive,inactive,inactive,inactive,–,–
COC(=O)c1c(C(F)F)nc(C(F)(F)F)c(C2=NCCS2)c1CC(C)C,inactive,inactive,inactive,–,inactive,inactive,inactive,inactive,inactive,inactive,inactive,inactive,inactive,inactive,inactive,inactive,inactive,–,inactive,inactive
CC(C)(C)C(=O)C(Oc1ccc(Cl)cc1)n1cncn1 (stereo not drawn),inactive,inactive,inactive,–,inactive,inactive,inactive,inactive,inactive,inactive,inactive,inactive,inactive,–,–,–,inactive,–,–,–
CC1(C)C(=O)NC(=O)NC1=O,inactive,inactive,inactive,–,inactive,inactive,inactive,inactive,inactive,inactive,inactive,inactive,–,inactive,inactive,inactive,inactive,–,inactive,–
CCS(=O)(=O)C(C)(C)S(=O)(=O)CC,inactive,inactive,inactive,–,inactive,inactive,inactive,inactive,inactive,inactive,inactive,inactive,inactive,inactive,inactive,inactive,inactive,inactive,inactive,–
